# Bioassay records (PubChem BioAssay)
# Most compounds without a hit are left out; they make up all but 6% or so of the library.
# Chronic BCR inh – inhibitors of chronic active B-cell receptor signaling | Potency, µM (series often up to 46.1 µM), inactives show at the highest dose activity change, negative = inhibition, most hits filed as inhibitors | actives 0.05% (n = 340,000) | ABC-DLBCL IkBa-CBG/CBR reporter, luminescence ratio, 4 h | AID 493014; active means well fitted inhibition curve with a large enough effect in the signal ratio, with a control signal flat, not every such curve was filed as active; inconclusive means small, poorly fitted or top-dose-only effect, or effect the other way, or a change in a side signal; the % refers to the signal ratio;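 further: potency means the concentration at half of the fitted maximal effect; plate controls were basal doxycycline-induced cells for no effect and cells given 10 µM MG132 for full effect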
#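 Doxycycline induced both beetle luciferases in TMD8 lymphoma cells; IKK-driven degradation limits the IkappaBalpha-fused green signal, while red luminescence normalises for cell number and nonspecific effects. Compounds tested up to 46 uM, 4 hrs.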
# D3 ag – D3 dopamine receptor (human) agonism. D3R DiscoveRx beta-arrestin cells, luminescence, 90 min. max activation, %. actives 0.58% (n = 410,000); in the data active means max activation above about 30%; further: 0% is about no effect
# Target sequence (P35462 whole entry, looked up): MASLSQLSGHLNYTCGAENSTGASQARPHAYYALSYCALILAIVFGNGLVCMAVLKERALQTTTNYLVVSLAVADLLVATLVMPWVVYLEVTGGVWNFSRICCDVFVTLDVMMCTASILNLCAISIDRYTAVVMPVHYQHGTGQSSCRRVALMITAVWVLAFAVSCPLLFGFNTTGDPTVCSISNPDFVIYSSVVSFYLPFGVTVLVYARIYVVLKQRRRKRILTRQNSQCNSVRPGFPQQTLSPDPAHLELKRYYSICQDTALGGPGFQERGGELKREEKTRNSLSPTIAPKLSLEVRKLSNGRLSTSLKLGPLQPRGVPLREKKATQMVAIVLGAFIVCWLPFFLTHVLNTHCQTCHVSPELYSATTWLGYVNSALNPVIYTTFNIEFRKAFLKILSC
#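 Cells at 1500/well, incubated overnight, then treated with pinned compounds (dopamine as control) for 90 min at 37 degrees C. DiscoveRx reagent added for 30 - 60 minutes at room temperature; luminescence read.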
# D1 PAM – potentiators of human D1 dopamine receptor | P21728 | HEK293 TREx D1 cells, calcium flux, dopamine EC20 potentiation | potentiation, % at 10 µM | actives 0.036% (n = 360,000); in the data active means potentiation above about 30%; further: 0% is about no effect
# DRD3 antagonist – D3 dopamine receptor (human) antagonism | P35462 | D3R cells, DiscoveRx beta-arrestin luminescence, antagonist mode; hits give low values | max response, negative = inhibition, % | actives 2.5% (n = 360,000) | AID 652054; in the data active means max response below about -50%; inconclusive means no clear call, values can overlap the other calls; further: on the % scale 0 is the no-effect control and ±100 the full control effect
#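 Cells expressing the human receptor were seeded at 1500 cells/well, incubated overnight at 37 degrees C in 5% CO2, then exposed to library compounds with dopamine controls for 90 minutes at 37 degrees C before luminescent detection.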
# D1 ag – activates the human D1 dopamine receptor; P21728; HEK293 T-REx D1 cells, calcium flux, agonist mode; activation, % at 2 µM; actives 1% (n = 360,000); in the data active means activation above about 30%; further: 0% is about no effect
#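 Inducible HEK293 T-REx D1 cells, force-coupled to calcium signalling, were plated at 4000 cells/well with tetracycline and held overnight at 30 C. After no-wash calcium dye loading, compound-evoked calcium rise over 180 s flagged agonists.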
# D1 antagonist – human D1 dopamine receptor antagonism. P21728. actives 3.2% (n = 360,000). HEK293 TREx D1 cells, calcium flux, dopamine EC80; hits give low values. AID 504652. activity change, negative = inhibition, % at 10 µM; in the data active means activity change below about -30%; further: on the % scale 0 is the no-effect control and ±100 the full control effect
#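 Using tetracycline-induced force-coupled D1 Hek293 cells and a calcium dye, signals were followed for 180 s after compound, then for 180 s after EC80 dopamine, to detect inhibitors.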
# * = called active by the depositor; ? = inconclusive; nt = not tested or not shown.
SMILES,Chronic BCR inh,D3 ag,D1 PAM,DRD3 antagonist,D1 ag,D1 antagonist
Cc1ccccc1C(=O)Nc1nc(-c2ccc(Br)cc2)ns1,nt,-20,1,nt,7,-16
CCCCCCCCCC[n+]1cccc(C(=O)N(CC)CC)c1,-2%,-4,2,-5,1,-6
CC(C)C(=O)Nc1ccc2nc(SCC(=O)N3CCCC3)sc2c1,nt,12,0,nt,1,7
CC(C)(C)OC(=O)NCC(=O)NNC(=O)c1nc2ccccc2[nH]1,nt,nt,-4,nt,0,2
COC(=O)c1cc2sc(C)cc2n1Cc1nc(-c2cccc(Br)c2)oc1C,nt,7,-3,nt,0,10
CCOC(=O)c1ccccc1NC(=O)CCc1c(C)nc2ncnn2c1C,nt,-10,-2,nt,4,3
O=C(CSc1cc([N+](=O)[O-])cc(S(=O)(=O)Cc2ccccc2)c1)NC1CC1,2%,-2,-9,-15,2,-40*
O=C1C(Cl)=C(NCCCO)C(=O)c2ccccc21,?,-2,-5,-25,2,0
C[C@H]1CN([C@@H](C)CO)C(=O)CCCn2nncc2CO[C@H]1CN(C)C(=O)Nc1cccc2ccccc12,nt,3,nt,14,nt,nt
Cc1ccc(-c2nc3c4ccccc4ccn3c2Cc2ccsc2)cc1,nt,-1,nt,-9,nt,nt
COc1ccc(-c2nn3c(-c4ccc(C)cc4)nnc3c3ccccc23)cc1,nt,2,-5,nt,0,10
COc1ccc(NC(=O)C2CCCNC2)cc1OCC(C)C (configuration not stated),-1%,-1,1,?,1,-3
CC(=O)Nc1sc2c(c1C(c1cccc(Cl)c1)N1CCN(CCO)CC1)CCCC2 (configuration not stated),-9%,-11,-5,?,15,-30*
COc1ccc(C(=O)Oc2cc(-c3ccc4c(c3)OCO4)cc(=O)c3c(C)oc(C)c23)cc1,nt,2,-2,nt,2,13
COc1ccc(C[C@@H]2OC3(C=CC(=O)C=C3)O[C@H]2Cc2ccc(OC)cc2)cc1,nt,-13,nt,-118*,nt,nt
Cc1cc([N+](=O)[O-])cc(C)c1OCC(=O)N/N=C/c1ccc(OC(=O)c2ccccc2)cc1,3%,5,4,0,5,-4
COCCN(Cc1cc2cc(C)cc(C)c2nc1Cl)C(=O)Nc1ccccc1,16µM*,-9,4,4,7,-12
CCOC(=O)COc1ccc(S(=O)(=O)Nc2ccc3c(c2)OCCO3)cc1,-12%,5,-5,11,33*,-20
COC1=CC(=O)C=C(OC)C1(O)CC(C)=O,nt,0,nt,-56*,nt,nt
O=[N+]([O-])c1ccc(N=Cc2sc3ccccc3c2O)cc1,?,-6,-7,7,32*,7
CS(=O)(=O)c1ccc(S(=O)CC(=O)Oc2ccc(Cl)cc2)c([N+](=O)[O-])c1 (configuration not stated),18µM*,-16,6,-102*,8,21
CCn1c(=O)cc(SCC(=O)N2CCC(C)CC2)c2ccccc21,-7%,-2,-4,-2,0,0
Fc1ccc(Nc2nc(NCc3ccco3)c3ccccc3n2)cc1,?,-15,-19,-25,23,-46*
COc1cc(OC)c(CN2CCc3c([nH]c4ccccc34)C2)cc1Br,-18%,-12,-9,16,7,-49*
CC(=O)N1c2ccccc2C2(C)C(C1(C)C)C2(Cl)Cl (configuration not stated),-3%,-13,21,-19,207*,5
SMILES,Chronic BCR inh,D3 ag,D1 PAM,DRD3 antagonist,D1 ag,D1 antagonist
COc1ccc(CCCN2CCC(CN3C(=S)NC[C@@H]3Cc3ccccc3)CC2)cc1OC,nt,-57,nt,-55*,nt,nt
CC(=O)c1ccc(OCC(O)COc2ccc(C(C)=O)cc2)cc1,-2%,0,5,-14,1,-9
CCN(CC)C(=O)C1=C(C)N(CCC2=CCCCC2)C(=O)C(CC(=O)NCc2ccco2)C1 (configuration not stated),nt,-4,nt,1,nt,nt
Cc1cc(S(=O)(=O)N2CCOCC2)ccc1F,6%,-3,-2,14,1,27
NC(=S)N/N=C/c1ccccc1,0%,4,-1,-9,1,1
COc1ccc(C(NC(=O)C2CCN(Cc3ccc(Oc4ccccc4)cc3)CC2)c2ccccn2)cc1 (configuration not stated),nt,-26,nt,-55*,nt,nt
COC(=O)N/N=C/c1cc([N+](=O)[O-])cc(Br)c1O,4%,-15,-3,-98*,2,6
Cc1cccc(C)c1OCC(O)CN1CCN(C(=O)c2ccccc2)CC1 (configuration not stated),nt,-6,nt,-8,nt,nt
